Assay [1] in a line: NCI Yeast Anticancer Drug Screen. Data for the rad50 strain (AID 155).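 Further: 0% = growth of vehicle-only cultures of the same strain.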 As to conditions: S. cerevisiae rad50 strain growth inhibition; at 50.0 µM; stronger effect = higher value. The gist of the method: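 Genetically altered yeast (DNA repair pathway); compound treatment; growth inhibition vs vehicle ctrl.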
The nature of assay [2]: NCI Yeast Anticancer Drug Screen. Data for the mec2-1 strain (AID 157). The conditions noted are these: S. cerevisiae mec2-1 strain, at 50.0 µM, stronger effect = higher value. An outline of the steps: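 Compounds were applied to mec2-1 yeast cells. Their growth was then compared with that of vehicle-treated cultures to give growth inhibition.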
The nature of assay [3]: NCI Yeast Anticancer Drug Screen. Data for the sgs1 mgt1 strain (AID 161).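 Further: 0% = growth of cultures given vehicle only.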 The conditions noted are these: S. cerevisiae sgs1 mgt1 strain, at 50.0 µM, stronger effect = higher value. The gist of the method:
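This yeast growth screen uses a strain with defined DNA-repair lesions; compound-treated growth is compared with vehicle-treated growth.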

Assay [4] can be described thus: NCI Yeast Anticancer Drug Screen. Data for the cln2 rad14 strain (AID 165).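 Further: 0% = growth equal to vehicle treated cultures.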 The conditions noted are these: S. cerevisiae cln2 rad14 strain, at 50.0 µM, stronger effect = higher value. The gist of the method: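 Strain: cln2 rad14 yeast, altered in cell cycle control and DNA damage repair. Read-out: growth inhibition vs vehicle.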
The nature of assay [5]: NCI Yeast Anticancer Drug Screen. Data for the bub3 strain (AID 167). The conditions noted are these: S. cerevisiae bub3 mutant strain, at 50.0 µM, stronger effect = higher value. The gist of the method:
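Yeast carrying a defined mutation is treated with each compound, and growth is compared with that of vehicle-exposed cells to give inhibition.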

Assay [6] can be described thus: NCI Yeast Anticancer Drug Screen. Data for the mlh1 rad18 strain (AID 175). The conditions noted are these: S. cerevisiae mlh1 rad18 strain growth inhibition; at 50.0 µM; stronger effect = higher value. An outline of the steps: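 A repair-deficient yeast strain is exposed to test compound, and growth is scored relative to vehicle-treated controls.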

The panel holds about 79,000 compounds, 15% with a hit somewhere; the sample as a whole holds those more often. A number with no mark means an inactive call. The source made the active and inactive calls. No stated cut-off is given here; in the data, active means growth inhibition above about 70%; inactive means the rest.

For `O=[N+]([O-])c1ccc(S(=O)(=O)N/N=C/c2ccco2)cc1`, the growth inhibition is 14.6% in assay [1]; 5.95% in assay [2]; 0.9% in assay [3]; 9.75% in assay [4]; 13.2% in assay [5]; 23.9% in assay [6].

Regarding `CN(c1ccccc1)C1C(=O)N(c2ccccc2)C1/C=C/c1ccccc1` (centres undefined), the growth inhibition in assay [1] was -8.7%; in assay [2] it was 0.8%; in assay [3], 13.3%; in assay [4], 29.4%; in assay [5], 11.9%; in assay [6] it was 39.1%.

Consider `COc1ccc(C2=CCCCc3cc(O)c(OC)cc32)cc1`, for which the growth inhibition in assay [1] was 93.9% (active); in assay [2], 96.7% (active); in assay [3], 97.2% (active); in assay [4] it was 79.8% (active); in assay [5], 98.1% (active); in assay [6] it was 97.2% (active).

As to `CCOC(=O)C(Cc1ccc(OC)c(C)c1)(NC(C)=O)C(=O)OCC`, the growth inhibition was -0.3% in assay [1]; 5.1% in assay [2]; -3.45% in assay [3]; -14.2% in assay [4]; 3.85% in assay [5]; 6.4% in assay [6].

`C/C=C/C1OCCC(C)O1` (centres undefined): the growth inhibition was 41.3% in assay [1]; -12% in assay [2]; 9.1% in assay [3]; 21.1% in assay [4]; 4.95% in assay [5]; 11% in assay [6].

As to `CCCNS(=O)(=O)c1nc2ccccc2s1`, the growth inhibition is -26% in assay [1]; -15.2% in assay [2]; -5.6% in assay [3]; -22.1% in assay [4]; 2.65% in assay [5]; -20.8% in assay [6].

For the compound `CCCCCCCC(CC#N)(CCCCC)CCCCCC` (centres undefined), the growth inhibition in assay [1] was 16.6%; in assay [2], -10.1%; in assay [3] it was 11.9%; in assay [4], -8.3%; in assay [5] it was 7.1%; in assay [6], 26.1%.

For the compound `COc1ccccc1C(=O)C(CN(C)C)CN(C)C`, the growth inhibition is -2.5% in assay [1]; -19.2% in assay [2]; 6.65% in assay [3]; 15.3% in assay [4]; -23.3% in assay [5]; 13.7% in assay [6].

As for `COc1ccc(C(=O)OCc2ccccc2CN2CCOCC2)cc1`, the growth inhibition is 0.75% in assay [1]; 12.5% in assay [2]; -8.45% in assay [3]; 30.3% in assay [4]; -4.9% in assay [5]; -26.4% in assay [6].

Take `CCC(=O)C(CC)c1ccccc1` (centres undefined): the growth inhibition in assay [1] is 9.25%; in assay [2], -8%; in assay [3], -4.8%; in assay [4] it was 2.2%; in assay [5], 4.4%; in assay [6], 4.55%.

Consider `COC1=CC(=C(c2ccc(O)c(OC)c2)c2ccc(O)c(OC)c2)C=CC1=O`, for which the growth inhibition in assay [1] is -2.75%; in assay [2], -6.95%; in assay [3], -2.55%; in assay [4], 4.4%; in assay [5], -22.4%; in assay [6], -31.9%.

Take `CS(=O)(=O)Nc1cccc(C(=O)NN)c1`: the growth inhibition in assay [1] is -8.1%; in assay [2] it was -16.2%; in assay [3], -3.4%; in assay [4] it was -11.3%; in assay [5] it was -11.7%; in assay [6], 14.4%.

As for `COc1ccc(/C=C2\N=C(c3ccc([N+](=O)[O-])cc3)OC2=O)cc1Br`, the growth inhibition was 29.9% in assay [1]; 21.6% in assay [2]; 27.5% in assay [3]; 23.4% in assay [4]; -1.95% in assay [5]; 29.4% in assay [6].

For the compound `CCN(CC)CCOC1(Cc2ccccn2)CCCCC1`, the growth inhibition in assay [1] was 1.2%; in assay [2], 15.2%; in assay [3], 6.7%; in assay [4], 21.3%; in assay [5], -0.4%; in assay [6], -9.75%.

As for `CNc1ccc([N+](=O)[O-])cc1C(=O)OC`, the growth inhibition is 8% in assay [1]; -6.1% in assay [2]; -8.55% in assay [3]; -46.2% in assay [4]; -22.9% in assay [5]; 22.9% in assay [6].

`COC(=O)Cc1cccnc1`: the growth inhibition was -3.3% in assay [1]; -6.85% in assay [2]; -11.3% in assay [3]; -0.55% in assay [4]; 0.05% in assay [5]; 12.7% in assay [6].

In the case of `O=C(N/N=C\c1ccc(Cl)cc1Cl)c1ccccc1S`, the growth inhibition in assay [1] is -59.4%; in assay [2], 6.45%; in assay [3], -4.55%; in assay [4] it was -0.2%; in assay [5], -13.2%; in assay [6], 5%.

For `C/C(CC(=O)Nc1ccc(C)cc1C)=N/N=C(N)N`, the growth inhibition in assay [1] is -10.8%; in assay [2], -17.2%; in assay [3] it was -15.2%; in assay [4], 15.4%; in assay [5], -17.7%; in assay [6] it was -17.1%.

As for `COC(=O)N/N=C/c1oc(-c2ccccc2)c(-c2ccccc2)c1[N+](=O)[O-]`, the growth inhibition in assay [1] was -2.15%; in assay [2], -12.6%; in assay [3], 16.5%; in assay [4] it was 20.8%; in assay [5], -10.1%; in assay [6] it was -8.2%.

Take `C=CC1CCC[N+]1(CC(=O)OCC)Cc1ccccc1` (centres undefined): the growth inhibition was -15.2% in assay [1]; -13.9% in assay [2]; -25.2% in assay [3]; 3.7% in assay [4]; -2.15% in assay [5]; -10.8% in assay [6].

With `CCCNc1cc2c(cc1Br)-c1ccccc1C2=O`, the growth inhibition in assay [1] was -18.8%; in assay [2], -3%; in assay [3] it was -10.2%; in assay [4], -16.1%; in assay [5], 19.1%; in assay [6], -0.65%.

For `CC(C)(C)N(Cc1ccccc1)C(=O)Nc1ccccc1`, the growth inhibition is 6.45% in assay [1]; 3.95% in assay [2]; 21.5% in assay [3]; 1.35% in assay [4]; 32.3% in assay [5]; 7.4% in assay [6].

With `C/C=C(\C)C(=O)OC1C2C(C)C(=O)OC2C(O)C(C)C2C=CC(=O)C21C` (centres undefined), the growth inhibition in assay [1] is -21.1%; in assay [2] it was -23.5%; in assay [3], -7.9%; in assay [4], 9.4%; in assay [5], -21.4%; in assay [6], 6.5%.

Regarding `O=C1c2ccccc2C(=O)N1CC(O)COCc1ccccc1` (centres undefined), the growth inhibition is -17.8% in assay [1]; -25.8% in assay [2]; -31.7% in assay [3]; -15.9% in assay [4]; 25.6% in assay [5]; -6.55% in assay [6].

`CNC(=O)OCc1c(COC(=O)NC)c(C)n(-c2ccccc2)c1C`: the growth inhibition is 7.75% in assay [1]; -14.1% in assay [2]; -24.2% in assay [3]; -0.35% in assay [4]; -3.95% in assay [5]; -24% in assay [6].

Take `CCCCc1c(O)nc(NCCCC(N)C(=O)O)[nH]c1=O` (centres undefined): the growth inhibition in assay [1] was -9.55%; in assay [2] it was -13.8%; in assay [3], -7.2%; in assay [4] it was -28.9%; in assay [5], -4.6%; in assay [6] it was -17.8%.

Turning to `Cc1n(C)nn[n+]1C`, the growth inhibition in assay [1] was 2.65%; in assay [2], -8.35%; in assay [3], -2.65%; in assay [4], -24.1%; in assay [5], 7.9%; in assay [6] it was -16.5%.

With `Cc1ccc(N=Nc2cc(C)c(N)cc2N)c(S(=O)(=O)O)c1`, the growth inhibition in assay [1] was -33.3%; in assay [2], -5.35%; in assay [3] it was -16.4%; in assay [4], -38.5%; in assay [5] it was 3.45%; in assay [6] it was -24.5%.

`Nc1nc2ccc3ccccc3c2c(=O)[nH]1`: the growth inhibition in assay [1] was -4.35%; in assay [2] it was 2.35%; in assay [3] it was -1.55%; in assay [4] it was -10.1%; in assay [5], -15.6%; in assay [6], 12.7%.

Take `C1CCOC2(CCC3(CC2)OCCCCO3)OC1`: the growth inhibition in assay [1] is -16.5%; in assay [2], 2.55%; in assay [3], -18.2%; in assay [4], -44.2%; in assay [5], -10.2%; in assay [6], -39.4%.

`C=CC1C(OC2OC(CO)C(O)C(O)C2O)OC=C(C(=O)OC)C1CC1CC(=O)CC(CCc2ccc(O)cc2)O1` (centres undefined): the growth inhibition in assay [1] was 1.8%; in assay [2], -10.1%; in assay [3] it was -4.9%; in assay [4], 1.45%; in assay [5], -13.9%; in assay [6] it was -76.2%.

For the compound `Cc1nc2c(ncn2C2OC(CO)C(O)C2O)c(=O)[nH]1` (centres undefined), the growth inhibition is -2.7% in assay [1]; 11.2% in assay [2]; -2.7% in assay [3]; -3.7% in assay [4]; 0.85% in assay [5]; -18.4% in assay [6].

Regarding `COc1ccc(CCN(C)C2c3ccccc3C=Cc3ccccc32)cc1OC`, the growth inhibition in assay [1] was 30.5%; in assay [2] it was 2.4%; in assay [3], 3.35%; in assay [4], -16.2%; in assay [5] it was -1.85%; in assay [6] it was 8.65%.

Regarding `CCCCSCCOC(=O)Nc1ccc(Cl)cc1`, the growth inhibition in assay [1] is 98.8% (active); in assay [2], 99.3% (active); in assay [3], 98% (active); in assay [4] it was 95.7% (active); in assay [5], 99.3% (active); in assay [6] it was 98.8% (active).

Turning to `COC(=O)/C=C(/C(=O)OC)c1c(C)c(C)c2c(C)cc(C)cc(C)c1-2`, the growth inhibition was 20.7% in assay [1]; 14.4% in assay [2]; 3.8% in assay [3]; 17.4% in assay [4]; 34.9% in assay [5]; 22.2% in assay [6].

Regarding `COS(=O)(=O)OC1(SC)C=C(c2ccccc2)SS1` (centres undefined), the growth inhibition in assay [1] is 73% (active); in assay [2], 28.1%; in assay [3] it was 29.2%; in assay [4] it was 9.5%; in assay [5], 20.3%; in assay [6], 72.6% (active).

Take `c1ccc2cc(-c3csc4ccccc34)ccc2c1`: the growth inhibition is 12.8% in assay [1]; -16.4% in assay [2]; 17.1% in assay [3]; -8.05% in assay [4]; 15.4% in assay [5]; 9.15% in assay [6].

Regarding `CC1=C(C(=O)Nc2ccccc2C)C(c2ccc(C3C(C(=O)Nc4ccccc4C)=CNC=C3C(=O)Nc3ccccc3C)cc2)C(C(=O)Nc2ccccc2C)=C(C)N1`, the growth inhibition in assay [1] was 29.3%; in assay [2], 44.8%; in assay [3], 28.9%; in assay [4], 21%; in assay [5], 50.4%; in assay [6], 46%.

Consider `CC(=O)c1cccc(C(=O)O)c1`, for which the growth inhibition in assay [1] is -17.4%; in assay [2], 1.95%; in assay [3], -11.7%; in assay [4], -29.7%; in assay [5], -2.35%; in assay [6], -4.3%.

These data come from PubChem BioAssay (NCI).
